Shown are actives, neighbours in structure and some others; about 19% of the full set was active somewhere.
HT1080 IDH1KD tx: kills HT-1080 cells with IDH1 knockdown; HT-1080 IDH1 knockdown viability, ATP luminescence, 48 h; Potency, µM (doses to about 46.1 µM), for the others: top-dose activity, negative = toxicity, most hits filed as cytotoxic; actives 2% (n = 360,000); AID 686971;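 note: potency is the fitted concentration of half-maximal effect; 0% = DMSO wells and -100% = cell-free medium wells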
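Assay cells: HT-1080 with IDH1 knockdown, 750 per well, RPMI/5% FBS. Exposure: 48 h at 37 °C following 2 h pre-incubation. Read: CellTiter-Glo luminescence; fitted concentration-response, curve class assigned.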
TDP1 cell CPT: growth inhibition of DT40 Tdp1-/-;hTDP1 cells with camptothecin (screen for TDP1 inhibitors); chicken DT40 Tdp1-/-;hTDP1 cells + 20 nM CPT, ATP luminescence, 48 h; Potency, µM (series often up to 46.2 µM), without a hit: at the top dose activity change, negative = growth inhibition, usual class: inhibitors; actives 12% (n = 420,000); AID 686979; note: potency is the fitted concentration of half-maximal effect; nearly all actives have a fitted effect of over 55% in size
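Chicken DT40 Tdp1-/- cells complemented with human TDP1, 400 cells/well, exposed to compounds plus 20 nM camptothecin for at least 48 h at 37 C; viability read as ATP content by CellTiter-Glo luminescence.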
TDP1 cell noCPT: qHTS for Inhibitors of human tyrosyl-DNA phosphodiesterase 1 (TDP1): qHTS in cells in absence of CPT; DT40 Tdp1-/- hTDP1 cells, no CPT, ATP luminescence, 48 h; Potency, µM (titrated, usually from 46.2 µM), for the others: at the highest dose activity change, negative = growth inhibition, most hits filed as inhibitors; actives 15% (n = 420,000); AID 686978, 2013; note: potency is the fitted concentration of half-maximal effect; nearly all actives have a fitted effect of over 55% in size
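Readout: luminescence from CellTiter-Glo after 30 min in the dark at RT. Cells: DT40 Tdp1-/- with stable hTDP1, 400/well. Exposure: compounds alone, ≥48 hr, 37 °C.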
IL1B secr inh: inflammasome signaling inhibition, IL-1 beta readout. THP-1 LPS/ATP IL-1B secretion, AlphaLISA, 16 h; active compounds read low. activity change, % at 57.5 µM. actives 4.7% (n = 360,000). AID 743279; in the data active = activity change below about -50%; inconclusive = mostly about -30% to -49%
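Secreted IL-1B measured by AlphaLISA bead assay after 16 h compound exposure of THP-1 cells; compounds (final up to 57.5 uM) added 1 h before LPS (250 ng/mL) and ATP (1.25 mM) stimulation; lower signal means less secretion.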
HT1080-NT tox: kills 2HG-producing HT-1080-NT fibrosarcoma cells. HT-1080-NT fibrosarcoma viability, CellTiter-Glo ATP luminescence, 48 h. Potency, µM (series often up to 46.1 µM), for the others: top-dose activity, negative = less viability, most hits filed as cytotoxic. actives 1.6% (n = 360,000). AID 686970;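 note: NT is the 2HG producing partner of a matched IDH1 knockdown line; potency is the fitted concentration of half-maximal effect; 0% = DMSO-treated cells and -100% = media-only wells without cells; nearly all actives have a fitted effect of over 55% in size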
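Viability by CellTiter-Glo luminescence after 48 h compound exposure at 37C of HT-1080-NT cells (750/well, RPMI, 5% FBS). % activity scaled between DMSO wells and medium-only wells, then curve-fitted and categorized by curve class.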
An asterisk follows results filed as active; i = inactive; ? = inconclusive; . = not tested or not shown; [ ] = dose if it differs, or a comment. Unless noted, calls come from the whole dose curve; as a rule, active = well fitted curve in the direction sought with a large enough effect; inconclusive = small, poorly fitted or top-dose-only effect, or another doubt; inactive = no such curve, though single readings can be large; an effect the other way counts as inactive or inconclusive. Unless noted, % is set by controls: 0 for no effect and ±100 for the full control effect.

SMILES	HT1080 IDH1KD tx	TDP1 cell CPT	TDP1 cell noCPT	IL1B secr inh	HT1080-NT tox
N#CCCN1CCN(C(=S)c2ccc(-c3ccc(Cl)cc3)o2)CC1	0%	?	?	-13	-2%
CCOC(=O)Nc1ccc2c3c(cccc13)-c1ccccc1-2	?	18µM*	21µM*	25	?
Cn1c(SCC(=O)N2CCCc3ccccc32)nnc1-c1ccccc1	10%	1%	-15%	-5	23%
Cc1nc(SCC(=O)NC(C)(C#N)C2CC2)c2c(-c3cccs3)csc2n1 (stereo unspecified)	1%	?	?	-59*	-15%
CC(=O)[C@@]1(O)C(C)CC2C3C=C(C)C4=Cc5c(cnn5-c5ccccc5)C[C@]4(C)C3C(O)C[C@@]21C (stereo partly specified)	21µM*	4.6µM*	5.2µM*	-91*	4.6µM*
O=C(O)c1ccc(N/N=C/c2ccc3c(c2)OCO3)cc1	23µM*	?	?	3	18µM*
CC(C)(C)c1ccc(OCC(O)CN2CCN(C(=O)c3ccccc3)CC2)cc1 (stereo unspecified)	0%	16µM*	21µM*	-6	1%
CCc1nc2c(OCC(=O)c3ccc(F)cc3)cccn2c1N(C)C(=O)c1ccc(OC)cc1	3%	-15%	-5%	-12	-1%
Cc1cn(C2CC3OCC3O2)c(=O)[nH]c1=O (stereo unspecified)	2%	-11%	-7%	4	3%
COc1ccc(NC(=O)NCCN2CCN(c3cccc(Cl)c3)CC2)cc1	-14%	-27%	?	-15	-15%
COc1ccc2[nH]c(CCc3nc4c(OC)c(OC)ccc4[nH]3)nc2c1OC	.	-18%	0%	.	.
Cc1occc1C(=O)n1nnc2ccccc21	0%	?	21µM*	-9	-4%
O=S(=O)(NCC(c1ccco1)N1CCN(c2ccc(F)cc2)CC1)c1ccccc1 (stereo unspecified)	.	?	21µM*	.	.
CCN1CCN(c2cc(C)c3cc(NC(=O)c4ccc(Br)o4)ccc3n2)CC1	?	?	?	-2	-28%
CCOC(=O)c1[nH]ncc1CN1CCCC(C(=O)c2ccc(SC)cc2)C1 (stereo unspecified)	-2%	-2%	-45%	-15	-3%
COc1ccc(CNC(=O)c2cc3c(=O)[nH]c4ccccc4c3n2C)cc1	11%	?	-6%	46	-14%
CN(c1ccccc1)S(=O)(=O)c1ccc(NC(=O)CC(=O)c2ccccc2)cc1	1%	?	18µM*	0	0%
COC(=O)[C@H](Cc1c[nH]c2ccccc12)NCc1cccc(B(O)O)c1	3%	24%	-2%	-66*	-2%
COc1ccc(Cl)cc1S(=O)(=O)N1CCN(C(=O)c2cc(-c3ccc(Br)cc3)n[nH]2)CC1	.	12µM*	9.2µM*	.	.
O=C(NC1CCCc2ccccc21)C1CCN(S(=O)(=O)N2CCCCCC2)CC1 (stereo unspecified)	-6%	13µM*	18µM*	15	-7%
COCCCNC(=O)c1c(N)n(-c2ccc3c(c2)OCO3)c2nc3ccccc3nc12	?	?	?	-24	?
CCCN(CC(=O)c1cc(C)n(C)c1C)S(=O)(=O)c1cccc(C(F)(F)F)c1	-7%	23µM*	?	-3	-16%
CN(C)c1nc(C(=O)O)nc(N2CCOCC2)n1	8%	-4%	0%	24	17%
Cc1ccc2oc(-c3ccccc3)cc(=O)c2c1	.	-28%	-17%	.	.
CCCCCCCCOC(=O)C[N+](C)(C)C/C=C(/C)Cl	-14%	16µM*	10µM*	-18	-4%
SMILES	HT1080 IDH1KD tx	TDP1 cell CPT	TDP1 cell noCPT	IL1B secr inh	HT1080-NT tox
O=C(NCc1ccccc1)C1c2ccccc2OCC(=O)N1Cc1ccccc1 (stereo unspecified)	?	?	12µM*	-15	-87%
CCOc1ccc2nc(N/C(N)=N/C(=S)Nc3ccc(C)c(C)c3)nc(C)c2c1	-1%	-83%	-45%	-14	-1%
N#CCCN(C(=O)COC(=O)Cc1c[nH]c2ccccc12)c1ccccc1	0%	2%	-13%	8	0%
COc1ccc(F)cc1S(=O)(=O)N1CCc2ccccc2C1	1%	-6%	-18%	22	-12%
CCn1c(CCn2c3ccccc3c3ccccc32)n[nH]c1=S	?	15µM*	?	4	-19%
COc1ccc(CCNC(=O)CSc2nc3nc(C)c(Cc4ccc(C)cc4)c(C)n3n2)cc1OC	.	?	21µM*	.	.
O=C(NC(c1ccc(-c2ccccc2)cc1)c1cnccn1)C1CCN(Cc2ccc(Oc3ccccc3)cc2)CC1 (stereo unspecified)	?	?	?	-52*	13µM*
CC1(C)O[C@@H]2[C@@H](CO[C@@]3(COS(N)(=O)=O)OC(C)(C)O[C@@H]23)O1	.	-29%	-27%	.	.
Cc1ccc(C(=O)c2ccccc2C(=O)OCC(=O)Nc2ccc(SC(F)F)cc2)cc1	?	?	18µM*	-26	-16%
Clc1ccc(-c2nc3ccccc3nc2-c2ccccc2)cc1	18%	?	21µM*	-11	1%
COc1ccc(NC(=O)c2ccc3nc(C)sc3c2)cc1	-2%	-6%	-41%	-15	-1%
CCc1ccc(CN2CCCC(C(=O)N3CCCCC3)C2)cc1 (stereo unspecified)	7%	6%	-7%	-7	13%
CCCCN(CCCC)C(=O)CSc1nnc2n(C)c(=O)c3c4c(sc3n12)CCCC4	-5%	?	23µM*	9	-5%
O=S(=O)(c1cccs1)N1CN(Cc2ccc(Cl)cc2)c2nc3ccccc3nc21	7%	?	?	-22	11%
C[C@@]12C(=O)Nc3cc(Cl)ccc3C(=O)N1[C@H]1c3cc(Cl)ccc3OC[C@@H]1[C@@H]2c1ccccc1	?	18µM*	?	-13	?
Cc1ccc(-c2noc(CCC(=O)NC3CCN(Cc4ccccc4)CC3)n2)cc1	-13%	13µM*	?	?	-15%
Cc1cccc(NC(=O)c2ccc(N3C(=O)C4C5C=CC(C6CC56)C4C3=O)cc2)c1 (stereo unspecified)	-3%	?	?	6	-11%
CCc1cc2c(NC(Cc3ccccc3)C(=O)O)nc(C)nc2s1 (stereo unspecified)	1%	-2%	-25%	32	5%
O=P(O)(O)C(O)(Cc1cnc2ccccn12)P(=O)(O)O	.	?	2%	.	.
Cc1cc(C)n2cc(CSc3nnc(-c4ccccc4)c(-c4ccccc4)n3)nc2n1	5%	21µM*	23µM*	0	-1%
CCN(CCCNC(=O)CCn1c(=S)[nH]c2cc3c(cc2c1=O)OCO3)c1cccc(C)c1	1%	?	0%	49	1%

Screening results: PubChem, National Center for Advancing Translational Sciences (NCATS)
